Results on one sequence are retold here after paper PMC7862700, “An all-to-all approach to the identification of sequence-specific readers for epigenetic DNA modifications on cytosine”.

Holding throughout (assay): DAPPL (digital affinity profiling via proximity ligation, sequencing); 10 mM Tris-HCl pH 7.5, 50 mM NaCl, 1 mM DTT, 4% glycerol, room temperature, 30 min; GST-TFs on glutathione beads, 16-mer random dsDNA library, 0.1% formaldehyde crosslink after washing; high values mean tight binding
The target in one assay is T1, FLI1 (Homo sapiens, UniProt Q01543 1-452).
T1 sequence: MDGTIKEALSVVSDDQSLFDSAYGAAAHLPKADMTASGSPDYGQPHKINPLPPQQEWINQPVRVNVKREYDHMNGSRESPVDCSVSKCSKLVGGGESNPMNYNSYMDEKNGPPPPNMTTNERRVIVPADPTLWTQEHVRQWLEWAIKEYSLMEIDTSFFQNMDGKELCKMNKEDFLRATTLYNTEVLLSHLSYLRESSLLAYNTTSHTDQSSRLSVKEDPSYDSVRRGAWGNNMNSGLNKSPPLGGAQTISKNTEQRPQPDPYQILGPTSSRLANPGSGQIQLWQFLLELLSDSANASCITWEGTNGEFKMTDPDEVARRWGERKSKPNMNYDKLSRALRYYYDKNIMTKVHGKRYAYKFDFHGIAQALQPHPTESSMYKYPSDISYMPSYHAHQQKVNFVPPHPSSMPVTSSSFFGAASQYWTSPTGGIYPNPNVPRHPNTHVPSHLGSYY
Particulars: protein: recombinant; tags: N-terminal GST; dsDNA, one strand shown. Put shortly: (§1)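 Yeast served to express human transcription factors as GST fusions, which were then captured on glutathione beads and labelled with DNA barcodes. Pooled with a tag-only sample, they were incubated with 200 nmole of a 16-mer random double-stranded DNA library for 30 min at room temperature in Tris/NaCl/DTT/glycerol buffer, washed, crosslinked with 0.1% formaldehyde, ligated by proximity, amplified by PCR and sequenced. Dividing each hexamer's read frequency for a factor by its frequency for the tag-only sample gives the binding signal.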

Another assay concerns the target T2, ELK1 (Homo sapiens, UniProt P19419 1-428).
T2 sequence: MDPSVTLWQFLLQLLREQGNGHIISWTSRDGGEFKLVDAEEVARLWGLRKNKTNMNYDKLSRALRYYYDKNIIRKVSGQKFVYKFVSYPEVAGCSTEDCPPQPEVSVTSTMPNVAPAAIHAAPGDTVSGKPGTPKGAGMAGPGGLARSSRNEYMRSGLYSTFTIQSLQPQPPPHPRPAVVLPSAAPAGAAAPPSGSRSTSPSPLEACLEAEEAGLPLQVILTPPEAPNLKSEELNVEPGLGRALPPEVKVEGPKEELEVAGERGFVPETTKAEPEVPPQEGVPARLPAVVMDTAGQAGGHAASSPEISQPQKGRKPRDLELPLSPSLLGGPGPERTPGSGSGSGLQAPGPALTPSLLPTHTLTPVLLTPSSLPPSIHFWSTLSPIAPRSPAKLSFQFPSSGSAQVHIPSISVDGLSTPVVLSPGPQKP
Particulars: protein: recombinant; tags: N-terminal GST; dsDNA, one strand shown. Put shortly:
as §1

The target in another assay is T3, GABPA (Homo sapiens, UniProt Q06546 1-454).
T3 sequence: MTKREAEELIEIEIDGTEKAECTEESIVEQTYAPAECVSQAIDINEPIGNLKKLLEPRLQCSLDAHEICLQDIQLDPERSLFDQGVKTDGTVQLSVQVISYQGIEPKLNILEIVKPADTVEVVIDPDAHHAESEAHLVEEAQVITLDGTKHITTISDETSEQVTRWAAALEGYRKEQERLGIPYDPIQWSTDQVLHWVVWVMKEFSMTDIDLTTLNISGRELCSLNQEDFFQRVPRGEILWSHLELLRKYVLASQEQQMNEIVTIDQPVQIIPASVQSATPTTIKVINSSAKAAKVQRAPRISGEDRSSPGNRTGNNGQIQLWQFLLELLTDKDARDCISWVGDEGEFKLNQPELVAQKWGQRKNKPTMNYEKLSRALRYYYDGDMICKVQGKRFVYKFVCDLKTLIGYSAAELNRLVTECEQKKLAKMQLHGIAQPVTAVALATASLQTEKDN
Particulars: protein: recombinant; tags: N-terminal GST; dsDNA, one strand shown. Put shortly:
as §1

Another assay addresses T4, ERG (Homo sapiens, UniProt P11308 1-479).
T4 sequence: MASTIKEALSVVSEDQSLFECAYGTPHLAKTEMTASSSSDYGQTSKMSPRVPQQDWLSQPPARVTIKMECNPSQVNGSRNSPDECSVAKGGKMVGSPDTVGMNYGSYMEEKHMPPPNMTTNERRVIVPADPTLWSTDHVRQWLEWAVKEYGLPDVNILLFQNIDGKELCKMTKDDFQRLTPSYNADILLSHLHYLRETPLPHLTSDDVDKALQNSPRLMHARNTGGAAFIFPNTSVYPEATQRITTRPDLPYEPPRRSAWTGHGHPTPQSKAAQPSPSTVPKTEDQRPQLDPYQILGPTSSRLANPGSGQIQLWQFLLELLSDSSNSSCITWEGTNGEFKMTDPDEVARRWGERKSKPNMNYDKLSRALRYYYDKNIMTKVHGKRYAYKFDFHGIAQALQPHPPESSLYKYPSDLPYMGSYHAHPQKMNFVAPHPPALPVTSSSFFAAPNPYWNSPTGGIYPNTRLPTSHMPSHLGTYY
The following applies: protein: recombinant; tags: N-terminal GST; dsDNA, one strand shown. Summed up: as §1

The next assay deals with ELF1 (Homo sapiens, UniProt P32519 1-619). The following applies: protein: recombinant; tags: N-terminal GST; dsDNA, one strand shown. Put shortly: as §1
The next assay addresses T5, EHF (Homo sapiens, UniProt Q9NZC4 1-300).
T5 sequence: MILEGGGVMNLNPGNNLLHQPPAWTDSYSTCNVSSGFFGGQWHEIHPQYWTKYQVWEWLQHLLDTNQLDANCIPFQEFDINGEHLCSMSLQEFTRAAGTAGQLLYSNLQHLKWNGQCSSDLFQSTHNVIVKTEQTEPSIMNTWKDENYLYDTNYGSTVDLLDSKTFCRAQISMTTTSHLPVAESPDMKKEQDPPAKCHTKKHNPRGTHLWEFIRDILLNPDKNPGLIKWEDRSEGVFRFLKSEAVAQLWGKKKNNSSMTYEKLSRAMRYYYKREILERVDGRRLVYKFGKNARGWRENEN
Particulars: protein: recombinant; tags: N-terminal GST; dsDNA, one strand shown. Summed up: as §1

Another assay concerns the target SPI1 (Homo sapiens, UniProt P17947 1-270). The following applies: protein: recombinant; tags: N-terminal GST; dsDNA, one strand shown. Summed up:
as §1

In a further assay the target is SPIB (Homo sapiens, UniProt Q01892 1-262). The following applies: protein: recombinant; tags: N-terminal GST; dsDNA, one strand shown. Summed up:
as §1

The target in another assay is T6, ELK3 (Homo sapiens, UniProt P41970 1-407).
T6 sequence: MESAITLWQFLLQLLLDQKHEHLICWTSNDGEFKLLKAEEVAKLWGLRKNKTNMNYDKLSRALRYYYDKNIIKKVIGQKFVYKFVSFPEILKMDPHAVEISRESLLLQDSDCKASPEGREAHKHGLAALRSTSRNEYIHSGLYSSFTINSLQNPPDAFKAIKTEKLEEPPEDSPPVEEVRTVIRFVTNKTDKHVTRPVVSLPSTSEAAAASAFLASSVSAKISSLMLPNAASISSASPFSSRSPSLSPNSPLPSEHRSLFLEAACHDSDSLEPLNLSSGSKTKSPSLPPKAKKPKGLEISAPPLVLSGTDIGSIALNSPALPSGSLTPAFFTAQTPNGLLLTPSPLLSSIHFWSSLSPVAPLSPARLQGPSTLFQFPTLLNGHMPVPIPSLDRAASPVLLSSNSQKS
The following applies: protein: recombinant; tags: N-terminal GST; dsDNA, one strand shown. Put shortly:
as §1

The target of the next assay is T7, FEV (Homo sapiens, UniProt Q99581 1-238).
T7 sequence: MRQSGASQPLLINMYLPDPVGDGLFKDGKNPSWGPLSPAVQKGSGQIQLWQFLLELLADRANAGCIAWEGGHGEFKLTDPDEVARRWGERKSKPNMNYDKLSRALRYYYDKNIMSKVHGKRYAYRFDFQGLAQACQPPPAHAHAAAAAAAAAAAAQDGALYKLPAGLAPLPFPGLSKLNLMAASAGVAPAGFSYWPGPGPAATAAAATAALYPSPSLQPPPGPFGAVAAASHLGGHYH
Particulars: protein: recombinant; tags: N-terminal GST; dsDNA, one strand shown. Put shortly: as §1

The target in a further assay is ETV5 (Homo sapiens, UniProt P41161 1-510). The following applies: protein: recombinant; tags: N-terminal GST; dsDNA, one strand shown. Put shortly: as §1
Another assay addresses HSF1 (Homo sapiens, UniProt Q00613 1-529). The following applies: protein: recombinant; tags: N-terminal GST; chain copies: 3; dsDNA, one strand shown. Summed up: as §1
The target in another assay is T8, SPIC (Homo sapiens, UniProt Q8N5J4 1-248).
T8 sequence: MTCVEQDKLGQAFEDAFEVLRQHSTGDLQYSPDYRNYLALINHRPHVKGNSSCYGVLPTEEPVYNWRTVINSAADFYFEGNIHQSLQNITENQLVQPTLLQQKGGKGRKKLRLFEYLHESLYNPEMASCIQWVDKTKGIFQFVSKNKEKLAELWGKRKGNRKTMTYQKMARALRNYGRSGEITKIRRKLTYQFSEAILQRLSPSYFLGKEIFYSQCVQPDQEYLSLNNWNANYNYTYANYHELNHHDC
The following applies: protein: recombinant; tags: N-terminal GST; dsDNA, one strand shown. Summed up:
as §1

The next assay has as its target ELF4 (Homo sapiens, UniProt Q99607 1-663). The following applies: protein: recombinant; tags: N-terminal GST; dsDNA, one strand shown. Summed up:
as §1

The next assay deals with T9, ELK4 (Homo sapiens, UniProt P28324-2 1-405).
T9 sequence: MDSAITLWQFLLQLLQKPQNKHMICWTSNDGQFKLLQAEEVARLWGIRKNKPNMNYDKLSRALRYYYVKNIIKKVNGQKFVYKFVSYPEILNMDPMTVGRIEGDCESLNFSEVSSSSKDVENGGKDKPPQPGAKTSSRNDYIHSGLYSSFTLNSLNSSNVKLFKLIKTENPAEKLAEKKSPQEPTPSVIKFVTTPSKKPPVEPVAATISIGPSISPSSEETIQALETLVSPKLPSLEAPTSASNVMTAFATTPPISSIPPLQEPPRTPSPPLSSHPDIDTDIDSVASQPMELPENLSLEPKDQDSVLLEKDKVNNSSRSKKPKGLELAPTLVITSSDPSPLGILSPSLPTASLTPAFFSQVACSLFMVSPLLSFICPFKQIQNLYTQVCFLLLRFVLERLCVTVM
The following applies: protein: recombinant; tags: N-terminal GST; dsDNA, one strand shown. Put shortly:
as §1

The target of a further assay is T10, ELF3 (Homo sapiens, UniProt P78545 1-371).
T10 sequence: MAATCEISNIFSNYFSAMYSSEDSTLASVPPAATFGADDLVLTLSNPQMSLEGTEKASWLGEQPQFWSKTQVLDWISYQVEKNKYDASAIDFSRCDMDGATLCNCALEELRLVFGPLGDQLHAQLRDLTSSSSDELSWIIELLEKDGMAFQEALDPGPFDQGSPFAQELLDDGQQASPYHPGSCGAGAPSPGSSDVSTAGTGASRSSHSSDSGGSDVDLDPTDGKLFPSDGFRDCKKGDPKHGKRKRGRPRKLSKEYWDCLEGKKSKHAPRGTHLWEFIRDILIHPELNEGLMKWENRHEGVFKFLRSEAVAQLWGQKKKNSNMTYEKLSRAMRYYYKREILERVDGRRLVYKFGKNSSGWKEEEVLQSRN
Particulars: protein: recombinant; tags: N-terminal GST; dsDNA, one strand shown. Put shortly: as §1

Another assay concerns the target CRX (Homo sapiens, UniProt O43186 1-299). The following applies: protein: recombinant; tags: N-terminal GST; dsDNA, one strand shown. Put shortly: as §1
A further assay concerns the target ETV1 (Homo sapiens, UniProt P50549 1-477). The following applies: protein: recombinant; tags: N-terminal GST; dsDNA, one strand shown. Summed up:
as §1

ETV5, sequence (P41161 whole entry): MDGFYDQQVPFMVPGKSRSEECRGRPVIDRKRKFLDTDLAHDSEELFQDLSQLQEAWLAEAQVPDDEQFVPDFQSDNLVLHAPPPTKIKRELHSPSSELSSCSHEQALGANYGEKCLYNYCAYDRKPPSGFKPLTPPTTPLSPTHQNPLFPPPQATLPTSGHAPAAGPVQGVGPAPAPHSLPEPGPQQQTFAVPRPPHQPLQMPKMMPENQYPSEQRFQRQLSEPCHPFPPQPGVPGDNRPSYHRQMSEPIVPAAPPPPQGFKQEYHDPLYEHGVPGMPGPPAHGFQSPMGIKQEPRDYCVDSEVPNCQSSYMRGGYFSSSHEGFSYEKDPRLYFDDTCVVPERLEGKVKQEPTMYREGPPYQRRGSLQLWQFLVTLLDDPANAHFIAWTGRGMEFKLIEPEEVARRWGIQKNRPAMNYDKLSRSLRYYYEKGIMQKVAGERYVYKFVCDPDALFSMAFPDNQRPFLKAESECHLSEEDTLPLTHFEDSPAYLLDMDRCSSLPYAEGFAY
SPIB, sequence (Q01892 whole entry): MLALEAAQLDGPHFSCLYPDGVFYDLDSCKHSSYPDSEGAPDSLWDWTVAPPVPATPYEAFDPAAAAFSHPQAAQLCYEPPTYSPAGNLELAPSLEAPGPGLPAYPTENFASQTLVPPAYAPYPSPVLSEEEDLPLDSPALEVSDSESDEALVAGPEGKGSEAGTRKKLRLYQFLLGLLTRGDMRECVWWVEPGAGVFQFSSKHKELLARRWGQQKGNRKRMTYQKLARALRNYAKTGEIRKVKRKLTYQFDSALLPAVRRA
ELF4, sequence (Q99607 whole entry): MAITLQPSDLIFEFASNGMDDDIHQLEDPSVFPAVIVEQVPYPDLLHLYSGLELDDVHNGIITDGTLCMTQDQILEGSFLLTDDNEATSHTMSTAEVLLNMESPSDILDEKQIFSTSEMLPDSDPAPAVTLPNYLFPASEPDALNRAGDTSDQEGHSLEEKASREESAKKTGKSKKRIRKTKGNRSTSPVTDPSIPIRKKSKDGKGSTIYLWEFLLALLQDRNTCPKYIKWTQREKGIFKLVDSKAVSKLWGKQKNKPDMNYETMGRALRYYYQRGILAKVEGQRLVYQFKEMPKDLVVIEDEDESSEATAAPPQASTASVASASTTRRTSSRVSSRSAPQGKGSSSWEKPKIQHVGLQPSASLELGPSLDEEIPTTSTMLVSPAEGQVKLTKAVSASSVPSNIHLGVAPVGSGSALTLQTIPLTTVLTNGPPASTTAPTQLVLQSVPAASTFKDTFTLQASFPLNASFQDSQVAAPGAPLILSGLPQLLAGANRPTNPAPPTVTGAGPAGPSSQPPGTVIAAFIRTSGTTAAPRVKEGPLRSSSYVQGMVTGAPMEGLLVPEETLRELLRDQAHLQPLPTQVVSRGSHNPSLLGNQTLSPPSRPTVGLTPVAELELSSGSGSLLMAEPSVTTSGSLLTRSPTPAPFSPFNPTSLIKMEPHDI
CRX, sequence (O43186 whole entry): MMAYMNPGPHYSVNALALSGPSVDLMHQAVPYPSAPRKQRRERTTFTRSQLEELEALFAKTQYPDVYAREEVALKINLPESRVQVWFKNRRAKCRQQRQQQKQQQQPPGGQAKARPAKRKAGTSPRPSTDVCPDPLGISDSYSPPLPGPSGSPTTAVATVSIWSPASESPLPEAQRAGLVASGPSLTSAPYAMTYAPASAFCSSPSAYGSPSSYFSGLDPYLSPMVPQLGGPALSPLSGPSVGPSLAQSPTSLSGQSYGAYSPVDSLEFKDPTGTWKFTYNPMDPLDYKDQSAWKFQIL
HSF1, sequence (Q00613 whole entry): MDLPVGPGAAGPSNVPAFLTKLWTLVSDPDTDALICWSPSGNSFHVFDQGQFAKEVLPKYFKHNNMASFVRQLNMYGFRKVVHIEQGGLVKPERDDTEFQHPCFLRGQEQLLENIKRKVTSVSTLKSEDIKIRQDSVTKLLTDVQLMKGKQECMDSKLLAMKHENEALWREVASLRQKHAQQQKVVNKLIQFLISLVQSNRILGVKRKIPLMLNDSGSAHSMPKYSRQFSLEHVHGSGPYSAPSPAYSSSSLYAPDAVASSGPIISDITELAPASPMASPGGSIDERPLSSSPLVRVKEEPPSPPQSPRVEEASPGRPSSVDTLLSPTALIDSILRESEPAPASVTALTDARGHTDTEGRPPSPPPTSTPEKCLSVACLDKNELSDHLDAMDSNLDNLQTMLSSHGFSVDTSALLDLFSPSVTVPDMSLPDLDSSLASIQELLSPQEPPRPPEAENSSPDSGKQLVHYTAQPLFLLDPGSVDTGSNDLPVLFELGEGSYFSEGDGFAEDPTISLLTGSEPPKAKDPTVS
ETV1, sequence (P50549 whole entry): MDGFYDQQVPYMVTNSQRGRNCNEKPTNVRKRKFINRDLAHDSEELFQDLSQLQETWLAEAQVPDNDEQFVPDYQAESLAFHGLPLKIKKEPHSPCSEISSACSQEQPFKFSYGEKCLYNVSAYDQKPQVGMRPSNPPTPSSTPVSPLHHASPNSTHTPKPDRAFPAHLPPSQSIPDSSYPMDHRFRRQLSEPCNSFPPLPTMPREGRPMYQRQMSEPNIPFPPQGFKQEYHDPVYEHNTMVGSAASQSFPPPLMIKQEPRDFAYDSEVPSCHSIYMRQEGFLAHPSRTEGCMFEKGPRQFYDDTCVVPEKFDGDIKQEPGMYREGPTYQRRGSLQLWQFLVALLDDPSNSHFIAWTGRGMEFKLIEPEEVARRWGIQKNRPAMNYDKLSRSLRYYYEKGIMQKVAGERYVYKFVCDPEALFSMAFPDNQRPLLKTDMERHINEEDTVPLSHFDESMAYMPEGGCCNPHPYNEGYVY
ELF1, sequence (P32519 whole entry): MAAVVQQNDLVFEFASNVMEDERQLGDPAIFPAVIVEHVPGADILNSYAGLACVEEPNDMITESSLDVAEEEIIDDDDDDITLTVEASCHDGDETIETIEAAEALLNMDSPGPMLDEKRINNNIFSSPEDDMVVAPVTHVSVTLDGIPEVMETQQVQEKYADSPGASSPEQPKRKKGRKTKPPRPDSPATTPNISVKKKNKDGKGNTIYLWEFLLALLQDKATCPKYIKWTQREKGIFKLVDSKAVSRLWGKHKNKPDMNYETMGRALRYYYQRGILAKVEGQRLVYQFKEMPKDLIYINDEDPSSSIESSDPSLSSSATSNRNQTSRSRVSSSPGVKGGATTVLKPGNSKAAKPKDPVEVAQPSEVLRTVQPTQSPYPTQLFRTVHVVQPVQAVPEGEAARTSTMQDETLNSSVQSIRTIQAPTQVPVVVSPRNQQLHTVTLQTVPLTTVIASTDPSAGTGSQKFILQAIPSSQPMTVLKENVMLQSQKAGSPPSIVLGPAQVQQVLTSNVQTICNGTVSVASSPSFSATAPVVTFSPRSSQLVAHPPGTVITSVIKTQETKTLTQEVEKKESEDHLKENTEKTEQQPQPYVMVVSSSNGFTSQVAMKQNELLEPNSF

Turning to AGCCTC, the binding signal with FLI1 is 1.39 fold enrichment (6-mer frequency, TF over GST control); with ELK1, 1.3 fold enrichment (6-mer frequency, TF over GST control); with GABPA it was 1.31 fold enrichment (6-mer frequency, TF over GST control); with ERG, 1.21 fold enrichment (6-mer frequency, TF over GST control); in the assay with ELF1, 1.25 fold enrichment (6-mer frequency, TF over GST control); in the assay with EHF, 1.13 fold enrichment (6-mer frequency, TF over GST control). Also, the binding signal is 1.26 fold enrichment (6-mer frequency, TF over GST control) in the assay with SPI1; 1.07 fold enrichment (6-mer frequency, TF over GST control) in the assay with SPIB; 1.21 fold enrichment (6-mer frequency, TF over GST control) in the assay with ELK3; 1.27 fold enrichment (6-mer frequency, TF over GST control) in the assay with FEV; 1.27 fold enrichment (6-mer frequency, TF over GST control) with ETV5; 1.3 fold enrichment (6-mer frequency, TF over GST control) with HSF1. Besides, the binding signal was 1.25 fold enrichment (6-mer frequency, TF over GST control) in the assay with SPIC; 1.36 fold enrichment (6-mer frequency, TF over GST control) with ELF4; 1.13 fold enrichment (6-mer frequency, TF over GST control) with ELK4; 1.22 fold enrichment (6-mer frequency, TF over GST control) with ELF3; 1.33 fold enrichment (6-mer frequency, TF over GST control) with CRX; 1.13 fold enrichment (6-mer frequency, TF over GST control) with ETV1.
